Measured values reported in PubChem BioAssay AID1159580 (chemical genetic matrix, 2015).
Out of some 5,500 compounds screened, about 2,000 (36%) were called active. Inconclusive results (about 18%) are left out. The list shows a part of the results. Values without a mark were called inactive. Cut-off read from the data, not from the text of the source: active = normalized growth mostly below about 0.91 (no sharp cut-off); inconclusive = no clear call, values can overlap the other calls; inactive = mostly above about 0.92.

Assay: chemical genetic growth profiling, strain panel (AID 1159580);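 note: tested at 20 µM; growth read once vehicle control cultures reached saturation at 30 °C; 1 = growth at the plate median or of vehicle wells; lower values mean less growth of the strain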
Conditions: growth OD
[1] = S. cerevisiae deletion strains, locus YAL013W, strain DEP1, active compounds read low
[2] = S. cerevisiae deletion strains, locus YDR150W, strain NUM1, active compounds read low
[3] = S. cerevisiae deletion strains, locus YJR075W, strain HOC1, active compounds read low
[4] = S. cerevisiae deletion strains, locus YMR307W, strain GAS1, active compounds read low
[5] = S. cerevisiae deletion strains, locus YNL128W, strain TEP1, active compounds read low
[6] = S. cerevisiae deletion strains, locus YNL153C, strain GIM3, active compounds read low
[7] = S. cerevisiae deletion strains, locus YHR030C, strain SLT2, active compounds read low
[8] = S. cerevisiae deletion strains, locus YJL187C, strain SWE1, active compounds read low

COC(=O)Nc1nc2ccc(C(=O)c3cccs3)cc2[nH]1
normalized growth [1]: 1.03
normalized growth (S. cerevisiae deletion strains, locus YAL040C, strain CLN3, active compounds read low): 0.635 (active)
normalized growth (S. cerevisiae deletion strains, locus YCL061C, strain MRC1 (second series), active compounds read low): 1.01
normalized growth [2]: 0.994
normalized growth (S. cerevisiae deletion strains, locus YDR363W, strain ESC2, active compounds read low): 1.03
normalized growth (S. cerevisiae deletion strains, locus YER002W, strain NOP16, active compounds read low): 1.01
normalized growth (S. cerevisiae deletion strains, locus YGR229C, strain SMI1, active compounds read low): 1.03
normalized growth [3]: 1.04
normalized growth [4]: 1.01
normalized growth [5]: 0.73 (active)
normalized growth [6]: 0.124 (active)
normalized growth (S. cerevisiae deletion strains, locus YNL175C, strain NOP13, active compounds read low): 0.715 (active)
normalized growth (S. cerevisiae deletion strains, locus YNL197C, strain WHI3, active compounds read low): 0.429 (active)
normalized growth (S. cerevisiae deletion strains, locus YNL224C, strain SQS1, active compounds read low): 0.605 (active)
normalized growth (S. cerevisiae deletion strains, locus YOR083W, strain WHI5 (second series), active compounds read low): 0.442 (active)

COC(=O)Nc1nc2ccc(S(=O)c3ccccc3)cc2[nH]1 (centres undefined)
normalized growth (S. cerevisiae deletion strains, locus YAL021C, strain ccr4, active compounds read low): 1.01
normalized growth (S. cerevisiae deletion strains, locus YAL026C, strain drs2, active compounds read low): 0.986
normalized growth (S. cerevisiae deletion strains, locus YAL030W, strain snc1, active compounds read low): 0.997
normalized growth (S. cerevisiae deletion strains, locus YBL061C, strain skt5, active compounds read low): 0.995
normalized growth (S. cerevisiae deletion strains, locus YBR009C, strain hhf1, active compounds read low): 0.999
normalized growth (S. cerevisiae deletion strains, locus YBR023C, strain chs3, active compounds read low): 0.993
normalized growth (S. cerevisiae deletion strains, locus YBR171W, strain sec66, active compounds read low): 0.971
normalized growth (S. cerevisiae deletion strains, locus YBR231C, strain swc5, active compounds read low): 0.993
normalized growth (S. cerevisiae deletion strains, locus YBR279W, strain paf1, active compounds read low): 0.994
normalized growth (S. cerevisiae deletion strains, locus YCL011C, strain gbp2, active compounds read low): 1.01
normalized growth (S. cerevisiae deletion strains, locus YCL016C, strain dcc1, active compounds read low): 1.01
normalized growth (S. cerevisiae deletion strains, locus YCL061C, strain MRC1, active compounds read low): 0.994
normalized growth (S. cerevisiae deletion strains, locus YCL069W, strain vba3, active compounds read low): 0.988
normalized growth (S. cerevisiae deletion strains, locus YCR088W, strain abp1, active compounds read low): 0.998
normalized growth (S. cerevisiae deletion strains, locus YDL005C, strain med2, active compounds read low): 0.994
normalized growth (S. cerevisiae deletion strains, locus YDL040C, strain nat1, active compounds read low): 1
normalized growth (S. cerevisiae deletion strains, locus YDR001C, strain nth1, active compounds read low): 0.983
normalized growth (S. cerevisiae deletion strains, locus YDR069C, strain doa4, active compounds read low): 0.99
normalized growth (S. cerevisiae deletion strains, locus YDR137W, strain rgp1, active compounds read low): 0.996
normalized growth (S. cerevisiae deletion strains, locus YDR159W, strain sac3, active compounds read low): 0.966
normalized growth (S. cerevisiae deletion strains, locus YDR195W, strain ref2): 0.969
normalized growth (S. cerevisiae deletion strains, locus YDR297W, strain sur2, active compounds read low): 0.997
normalized growth (S. cerevisiae deletion strains, locus YDR334W, strain swr1, active compounds read low): 0.983
normalized growth (S. cerevisiae deletion strains, locus YDR335W, strain msn5, active compounds read low): 0.973
normalized growth (S. cerevisiae deletion strains, locus YDR392W, strain spt3, active compounds read low): 1
normalized growth (S. cerevisiae deletion strains, locus YEL003W, strain gim4, active compounds read low): 0.962
normalized growth (S. cerevisiae deletion strains, locus YEL037C, strain rad23, active compounds read low): 0.993
normalized growth (S. cerevisiae deletion strains, locus YEL061C, strain CIN8 (second series), active compounds read low): 0.983
normalized growth (S. cerevisiae deletion strains, locus YER015W, strain faa2, active compounds read low): 0.995
normalized growth (S. cerevisiae deletion strains, locus YER016W, strain bim1, active compounds read low): 0.986
normalized growth (S. cerevisiae deletion strains, locus YER111C, strain swi4, active compounds read low): 0.986
normalized growth (S. cerevisiae deletion strains, locus YER155C, strain BEM2 (second series), active compounds read low): 0.953
normalized growth (S. cerevisiae deletion strains, locus YFR010W, strain ubp6, active compounds read low): 0.988
normalized growth (S. cerevisiae deletion strains, locus YGL167C, strain pmr1, active compounds read low): 0.984
normalized growth (S. cerevisiae deletion strains, locus YGL173C, strain kem1, active compounds read low): 0.991
normalized growth (S. cerevisiae deletion strains, locus YGL227W, strain vid30, active compounds read low): 0.986
normalized growth (S. cerevisiae deletion strains, locus YGL240W, strain doc1, active compounds read low): 0.967
normalized growth (S. cerevisiae deletion strains, locus YGL253W, strain hxk2, active compounds read low): 0.998
normalized growth (S. cerevisiae deletion strains, locus YHR013C, strain ard1, active compounds read low): 1.02
normalized growth (S. cerevisiae deletion strains, locus YHR027C, strain rpn1, active compounds read low): 0.989
normalized growth [7]: 1.03
normalized growth (S. cerevisiae deletion strains, locus YHR079C, strain IRE1, active compounds read low): 1.02
normalized growth (S. cerevisiae deletion strains, locus YHR142W, strain chs7, active compounds read low): 0.994
normalized growth (S. cerevisiae deletion strains, locus YJL092W, strain hpr5, active compounds read low): 0.984
normalized growth (S. cerevisiae deletion strains, locus YJL095W, strain BCK1 (second series), active compounds read low): 1
normalized growth (S. cerevisiae deletion strains, locus YJL095W, strain BCK1, active compounds read low): 0.972
normalized growth (S. cerevisiae deletion strains, locus YJL115W, strain asf1, active compounds read low): 0.985
normalized growth (S. cerevisiae deletion strains, locus YJL129C, strain trk1, active compounds read low): 0.981
normalized growth (S. cerevisiae deletion strains, locus YJL154C, strain vps35, active compounds read low): 0.987
normalized growth (S. cerevisiae deletion strains, locus YJL164C, strain tpk1, active compounds read low): 1.01
normalized growth (S. cerevisiae deletion strains, locus YJL166W, strain qcr8, active compounds read low): 0.975
normalized growth [8]: 0.984
normalized growth (S. cerevisiae deletion strains, locus YJR066W, strain TOR1, active compounds read low): 0.975
normalized growth (S. cerevisiae deletion strains, locus YKL160W, strain elf1, active compounds read low): 0.99
normalized growth (S. cerevisiae deletion strains, locus YKR026C, strain gcn3, active compounds read low): 0.979
normalized growth (S. cerevisiae deletion strains, locus YKR091W, strain srl3, active compounds read low): 1
normalized growth (S. cerevisiae deletion strains, locus YLL001W, strain dnm1, active compounds read low): 0.976
normalized growth (S. cerevisiae deletion strains, locus YLL026W, active compounds read low): 1
normalized growth (S. cerevisiae deletion strains, locus YLL041C, strain sdh2, active compounds read low): 0.99
normalized growth (S. cerevisiae deletion strains, locus YLR027C, strain aat2, active compounds read low): 0.989
normalized growth (S. cerevisiae deletion strains, locus YLR113W, strain HOG1, active compounds read low): 0.982
normalized growth (S. cerevisiae deletion strains, locus YLR221C, strain rsa3, active compounds read low): 1.01
normalized growth (S. cerevisiae deletion strains, locus YLR258W, strain gsy2, active compounds read low): 0.984
normalized growth (S. cerevisiae deletion strains, locus YLR262C, strain YPT6 (second series), active compounds read low): 0.987
normalized growth (S. cerevisiae deletion strains, locus YLR320W, strain mms22, active compounds read low): 1
normalized growth (S. cerevisiae deletion strains, locus YLR342W, strain FKS1, active compounds read low): 0.991
normalized growth (S. cerevisiae deletion strains, locus YLR357W, strain rsc2, active compounds read low): 0.993
normalized growth (S. cerevisiae deletion strains, locus YLR370C, strain arc18, active compounds read low): 0.998
normalized growth (S. cerevisiae deletion strains, locus YLR384C, strain iki3, active compounds read low): 0.986
normalized growth (S. cerevisiae deletion strains, locus YML120C, strain ndi1, active compounds read low): 0.998
normalized growth (S. cerevisiae deletion strains, locus YMR058W, strain fet3, active compounds read low): 0.993
normalized growth (S. cerevisiae deletion strains, locus YMR125W, strain sto1, active compounds read low): 0.982
normalized growth (S. cerevisiae deletion strains, locus YMR129W, active compounds read low): 0.99
normalized growth (S. cerevisiae deletion strains, locus YMR205C, strain PFK2, active compounds read low): 0.982
normalized growth (S. cerevisiae deletion strains, locus YMR231W, strain pep5, active compounds read low): 0.98
normalized growth (S. cerevisiae deletion strains, locus YNL071W, strain lat1, active compounds read low): 0.994
normalized growth (S. cerevisiae deletion strains, locus YNL183C, strain NPR1, active compounds read low): 0.971
normalized growth (S. cerevisiae deletion strains, locus YNL209W, strain ssb2, active compounds read low): 1.01
normalized growth (S. cerevisiae deletion strains, locus YNL248C, strain rpa49, active compounds read low): 1.01
normalized growth (S. cerevisiae deletion strains, locus YNL322C, strain KRE1 (second series), active compounds read low): 0.998
normalized growth (S. cerevisiae deletion strains, locus YNR049C, strain mso1, active compounds read low): 0.977
normalized growth (S. cerevisiae deletion strains, locus YOR001W, strain rrp6, active compounds read low): 0.982
normalized growth (S. cerevisiae deletion strains, locus YOR070C, strain gyp1, active compounds read low): 0.999
normalized growth (S. cerevisiae deletion strains, locus YOR080W, strain dia2, active compounds read low): 0.974
normalized growth (S. cerevisiae deletion strains, locus YOR083W, strain WHI5, active compounds read low): 0.991
normalized growth (S. cerevisiae deletion strains, locus YOR106W, strain vam3, active compounds read low): 1
normalized growth (S. cerevisiae deletion strains, locus YOR231W, strain MKK1, active compounds read low): 1
normalized growth (S. cerevisiae deletion strains, locus YOR265W, strain rbl2, active compounds read low): 0.992
normalized growth (S. cerevisiae deletion strains, locus YOR270C, strain vph1, active compounds read low): 1
normalized growth (S. cerevisiae deletion strains, locus YOR290C, strain snf2, active compounds read low): 1.01
normalized growth (S. cerevisiae deletion strains, locus YPL051W, strain arl3, active compounds read low): 0.993
normalized growth (S. cerevisiae deletion strains, locus YPL078C, strain atp4, active compounds read low): 0.963
normalized growth (S. cerevisiae deletion strains, locus YPL106C, strain sse1, active compounds read low): 0.99
normalized growth (S. cerevisiae deletion strains, locus YPL240C, strain hsp82, active compounds read low): 1
normalized growth (S. cerevisiae deletion strains, locus YPL256C, strain CLN2, active compounds read low): 1.01

COC(=O)c1cccc(NC(=O)CC2C(=O)NCCN2C(=O)c2cccs2)c1 (centres undefined)
normalized growth [1]: 1.02
normalized growth (S. cerevisiae deletion strains, locus YBR229C, strain ROT2, active compounds read low): 1.02
normalized growth (S. cerevisiae deletion strains, locus YDL101C, strain DUN1, active compounds read low): 1
normalized growth (S. cerevisiae deletion strains, locus YDL134C, strain PPH21, active compounds read low): 1.04
normalized growth [2]: 0.982
normalized growth (S. cerevisiae deletion strains, locus YEL061C, strain CIN8, active compounds read low): 1.01
normalized growth (S. cerevisiae deletion strains, locus YGR078C, strain PAC10, active compounds read low): 1.01
normalized growth [7]: 1.07
normalized growth (S. cerevisiae deletion strains, locus YHR087W, strain rtc3, active compounds read low): 0.987
normalized growth [8]: 0.989
normalized growth (S. cerevisiae deletion strains, locus YJR043C, strain POL32, active compounds read low): 1.02
normalized growth [3]: 1.01
normalized growth (S. cerevisiae deletion strains, locus YLR039C, strain RIC1, active compounds read low): 1.02
normalized growth (S. cerevisiae deletion strains, locus YLR058C, strain SHM2 (second series), active compounds read low): 0.996
normalized growth (S. cerevisiae deletion strains, locus YLR085C, strain ARP6, active compounds read low): 0.997
normalized growth (S. cerevisiae deletion strains, locus YLR262C, strain YPT6, active compounds read low): 1.08
normalized growth (S. cerevisiae deletion strains, locus YML094W, strain GIM5, active compounds read low): 0.993
normalized growth (S. cerevisiae deletion strains, locus YMR219W, strain ESC1, active compounds read low): 1.01
normalized growth (S. cerevisiae deletion strains, locus YMR263W, strain SAP30, active compounds read low): 0.958
normalized growth [4]: 1.01
normalized growth [5]: 1.01
normalized growth [6]: 1.01
normalized growth (S. cerevisiae deletion strains, locus YNL298W, strain CLA4 (second series), active compounds read low): 1.04
normalized growth (S. cerevisiae deletion strains, locus YNL322C, strain KRE1, active compounds read low): 1
normalized growth (S. cerevisiae deletion strains, locus YNR030W, strain Alg12, active compounds read low): 1.03
normalized growth (S. cerevisiae deletion strains, locus YPL055C, strain LGE1, active compounds read low): 0.941
normalized growth (S. cerevisiae deletion strains, locus YPL241C, strain CIN2, active compounds read low): 1.01
normalized growth (S. cerevisiae deletion strains, locus YPR135W, strain CTF4, active compounds read low): 1.1
normalized growth (S. cerevisiae strains, strain wild type, active compounds read low): 1.02
